# Source: PubChem BioAssay (NCI)
# Values joined by “and” are separate entries in the source; they are usually repeats but may differ in a detail not shown here. Equal entries are not always repeated. The panel holds about 83,000 compounds, 20% with a hit somewhere; the sample as a whole holds those more often.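 How to read the values: 0–100, growth inhibition (40 = 60% inhibited); 0, no net growth; -100 to 0, cell death (-40 = 40% of starting cells died; -100 = all dead).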 Active and inactive are the calls of the source. How the source made its calls: active means growth percent below 10; inactive means the rest.
# Test system: MDA-MB-468 breast
# Test: NCI-60 one-dose screen, 48 h (100 = growth as untreated, 0 = no growth, -100 = all killed)
# Conditions: 10 µM unless noted
row,Compound,growth
1,CC[C@H](NC(=O)[C@H]1CCCCN1C)C(=O)N(C)[C@H](C[C@@H](OC(C)=O)c1nc(C(=O)N[C@@H](Cc2ccccc2)C[C@H](C)C(=O)O)cs1)C(C)C,17.6% (inactive)
2,CC1=C(CN(O)C(N)=O)C2=C(C)C3(CC3)[C@@](C)(O)C(=O)C2=C1,-69.1% (active)
3,COc1cc(C=Nc2cccc(C(=O)O)c2)ccc1N(CCCl)CCCl,46.6% (inactive)
4,C/C(=N/OC(=O)N(C)C)c1ccc(Cl)c(Cl)c1,120% (inactive)
5,CC(=O)O[C@H](C[C@H](C(C)C)N(C)C(=O)[C@@H](NC(=O)[C@H]1CCCN1C)C(C)C)c1nc(C(=O)N[C@@H](Cc2ccccc2)C[C@H](C)C(=O)O)c(C)s1,18.7% (inactive)
6,Cc1cc([N+](=O)[O-])c(Cl)cc1NS(=O)(=O)c1ccccc1,59.4% (inactive)
7,O=NN1CCCCC1,106% (inactive)
8,CC1=C[C@H]2O[C@@H]3C[C@@H](O)[C@](C)([C@@]2(C)CC1)[C@@]31CO1,28.7% (inactive)
9,CN[C@]1(c2ccccc2Cl)CCCC[C@H]1NCCCN1CCN(C)CC1,85.2% (inactive)
10,COC(=O)CCc1c[nH]c2ccc(N(CCCl)CCCl)cc12,8.73% (active)
11,C/C=C/CC(C)C(O)[C@H](NC(=O)[C@@H]1CCCN1C(=O)C(C)(C)NC(=O)CCCCCCCCC)C(=O)N[C@@](C)(CC)C(=O)N[C@@H](CCC(N)=O)C(=O)N[C@H](CCC(N)=O)C(=O)NC(C)(C)C(=O)N[C@@](C)(CC)C(=O)N[C@@H](CCC(N)=O)C(=O)N[C@H](CC(C)C)C(=O)N[C@H](CO)CC(C)C (stereo not given in full),99.2% (inactive) and -78.2% (active)
12,COC(=O)[C@@H](NC(=O)c1cn(CCC2CCCCC2)c2ccccc12)C(C)(C)C,82.3% (inactive)
13,COc1cc2c(cc1OC)CN(C)C(C)C2 (stereo not given),97.9% (inactive)
14,Oc1c(Cl)cc(Cl)c2ccccc12.[Cu+2],101% (inactive)
15,O=[N+]([O-])c1ccc(N(CCO)CCO)c2c1no[n+]2[O-],2.96% (active)
16,CCCCN(CCCC)CC(O)c1ccccc1 (stereo not given),116% (inactive)
17,Cc1cc(N)ccc1N,86.4% (inactive)
18,O=C(CCCCCCC(=O)Nc1ccc(N(CCCl)CCCl)cc1)NO,-64.2% (active)
19,c1ccc(COc2ccc3[nH]cc(CCN(Cc4ccccc4)Cc4ccccc4)c3c2)cc1,87.9% (inactive)
20,S=P(NC1CCCCC1)(N1CC1)N1CC1,103% (inactive)

row,Compound,growth
1,CCC1(NC(=O)c2cc(F)c(F)c(F)c2F)C(=O)NC(=O)N(C(C)C)C1=O (stereo not given),95.2% (inactive)
2,CN1CCN(c2ccc(Cl)cc2)CC1,71.1% (inactive)
3,CNC(=O)CCl,100% (inactive)
4,O=C(NCc1ccc([N+](=O)[O-])cc1)Nc1ccc(S(=O)(=O)F)cc1,40.4% (inactive)
5,N/C(=N\N=C\c1ccc(-c2ccccc2)cc1)N[N+](=O)[O-],20% (inactive)
6,c1ccc2nc(OCCN3CC3)ccc2c1,69.3% (inactive)
7,O=[N+]([O-])c1ccc(Br)c([N+](=O)[O-])c1,34% (inactive)
8,C[C@]12CCc3nc(Nc4ccccc4F)sc3C1=CC[C@@H]1[C@@H]2CC[C@]2(C)C(=O)CC[C@@H]12,23.7% (inactive)
9,Cn1c(O)c(N=O)c(=O)n(C)c1=O,112% (inactive) and 106% (inactive)
10,O=C(CCCc1ccc(N(CCCl)CCCl)cc1)OCc1ccccc1,87% (inactive)
11,CCOC(=O)[C@@H](C)C[C@H](Cc1ccccc1)NC(=O)c1csc([C@@H](C[C@H](C(C)C)N(C)C(=O)CNC(=O)[C@H]2CCCCN2C)OC(C)=O)n1,28% (inactive)
12,CCC1CN1P(=O)(OCCOC)N1CC1CC (stereo not given),110% (inactive)
13,ClCCN(CCCl)c1ccc(OCc2ccccc2)cc1,58.3% (inactive)
14,CCCCCCCC[N+]12CN3CN(CN(C3)C1)C2,93.4% (inactive)
15,Cc1ccccc1-n1c(/C=C\c2ccccn2)nc2ccccc2c1=O,3.39% (active)
16,NC(=O)c1cc([N+](=O)[O-])c(Cl)c([N+](=O)[O-])c1,19.8% (inactive)
17,COc1cc(/C=C\[N+](=O)[O-])ccc1O,4.87% (active) and 65.1% (inactive)
18,CCCCCCCCCCCCCCCCCC1OC[C@H](COC(=O)O[C@@H](C(=O)O[C@H]2C[C@@]3(O)[C@@H](OC(=O)c4ccccc4)[C@@H]4[C@]5(OC(C)=O)CO[C@@H]5C[C@H](O)[C@@]4(C)C(=O)[C@H](OC(C)=O)C(=C2C)C3(C)C)[C@@H](NC(=O)c2ccccc2)c2ccccc2)O1 (stereo not given in full),0.893% (active)
19,CC(=O)O[C@H]1C[C@H](O[C@H]2[C@@H](O)C[C@H](O[C@H]3[C@@H](O)C[C@H](O[C@H]4CC[C@@]5(C)C(CCC6C5C[C@@H](O)[C@]5(C)[C@@H](C7=CC(=O)OC7)CC[C@]65O)C4)O[C@@H]3C)O[C@@H]2C)O[C@H](C)[C@H]1O[C@@H]1O[C@H](CO)[C@@H](O)[C@H](O)[C@H]1O (stereo not given in full),-56.2% (active)
20,CN(C)CCCOc1ccc2c(c1)c(C(=O)C(=O)NCCO)cn2Cc1ccccc1,117% (inactive)
